Sampled rows, rich in hits. Any-hit rate of the full collection: about 6.6%.
TGFb SMAD3 inh = TGF-b pathway inhibition; HepG2 CAGA-GFP TGF-b/SMAD3 reporter, GFP fluorescence, 18 h; TGF-beta stimulated, 500 pg/mL final; Potency, µM (series often up to 46.1 µM), inactives show at the highest dose activity, negative = inhibition, most hits filed as inhibitors; actives 1.2% (n = 410,000); AID 588855; further: on the % scale 0 is the no-effect control and ±100 the full control effect; nearly all actives have a fitted effect of over 65% in size
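GFP signal (ex488/em500-530) from TGF-beta-stimulated HEPG2 CAGA-GFP cells, 500 pg/mL final, 18 h at 37 degrees C in DMEM plus 1% FBS, normalized to unstimulated and DMSO-stimulated controls.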
HT1080 IDH1KD tx = HT-1080 IDH1 knockdown cell toxicity (counter line); actives 2% (n = 360,000); Potency, µM (series often up to 46.1 µM), without a hit: at the top dose activity, negative = toxicity, usual class: cytotoxic; HT-1080 IDH1 knockdown viability, ATP luminescence, 48 h; AID 686971;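 further: 0% = DMSO wells and -100% = cell-free medium wells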
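IDH1KD HT-1080 cells, 750/well, RPMI + 5% FBS; compound pinned after 2 h settling; 48 h, 37 °C; CellTiter-Glo luminescence; % activity normalised to DMSO and no-cell wells; curves fitted, classed by r2 and efficacy.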
KB-V1 MDR tox = kills drug-selected multidrug resistant KB-V1 cells; KB-V1 MDR cells viability, CellTiter-Glo, 72 h; Potency, µM (titrated, usually from 46.1 µM), hits mostly cytotoxic; actives 3.4% (n = 400,000); AID 1347076; further: on the % scale 0 is the no-effect control and ±100 the full control effect; nearly all actives have a fitted effect of over 60% in size
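Potencies derive from concentration-effect curves fitted to normalized luminescence (CellTiter-Glo) of KB-V1 cells treated for 72 h at 37 degrees C in phenol-red-free DMEM containing 10% FBS.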
KB-3-1 tox = kills parental KB-3-1 adenocarcinoma cells | AID 1347075 | actives 1.4% (n = 400,000) | KB-3-1 viability, CellTiter-Glo ATP luminescence, 72 h | Potency, µM (top dose mostly 46.1 µM), hits mostly cytotoxic; further: on the % scale 0 is the no-effect control and ±100 the full control effect; nearly all actives have a fitted effect of over 60% in size
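KB-3-1 cells, DMEM (no phenol red) + 10% FBS; compound by pin transfer, 72 h, 37 °C. Readout: CellTiter-Glo luminescence after 10 min. Data normalized, curve-fitted.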
HT1080-NT tox = kills 2HG-producing HT-1080-NT fibrosarcoma cells. HT-1080-NT fibrosarcoma viability, CellTiter-Glo ATP luminescence, 48 h. Potency, µM (highest dose often 46.1 µM), inactives show top-dose activity, negative = less viability, usual class: cytotoxic. actives 1.6% (n = 360,000). AID 686970;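 further: NT is the 2HG producing partner of a matched IDH1 knockdown line; 0% = DMSO-treated cells and -100% = media-only wells without cells; nearly all actives have a fitted effect of over 55% in size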
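HT-1080-NT fibrosarcoma cells (2HG-overproducing), 750 cells/well in RPMI with 5% FBS, dosed after 2 h and incubated 48 h at 37C. CellTiter-Glo luminescence normalized to DMSO and no-cell wells; concentration-response curves fitted and classed.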
HepG2 tox-1 = kills HepG2 cells in TGF-b inhibitor counter-screen | HepG2 CAGA-GFP viability, ATP luminescence, 18 h | Potency, µM (titrated, usually from 46.1 µM), without a hit: top-dose activity change, negative = cytotoxicity, hits mostly cytotoxic | actives 0.76% (n = 410,000)
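HepG2 CAGA-GFP cells (1000/well, DMEM with 1% FBS) received compound, then TGF-beta at 500 pg/mL final, and were incubated 18 hours at 37 degrees C. Viability was read by CellTiter-Glo luminescence. Media-only wells were set as complete cell-killing and DMSO as no toxicity.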
TGFb CAGA inh = confirmation of TGF-b signaling inhibitors in HepG2 reporter cells. shares compounds with TGFb SMAD3 inh. HepG2 CAGA-GFP TGF-b reporter, GFP fluorescence, 18 h; cells stimulated with TGF-beta, 500 pg/mL. Potency, µM (top dose mostly 46.1 µM), without a hit: at the top dose activity, negative = inhibition, usual class: inhibitors. actives 63% (n = 1,600). AID 720534; further: on the % scale 0 is the no-effect control and ±100 the full control effect; nearly all actives have a fitted effect of over 65% in size
HepG2 tox-2 = counter-screen for TGF-b inhibitors: cytotoxicity in HepG2 cells; shares compounds with TGFb SMAD3 inh; HepG2 CAGA-GFP viability, ATP luminescence, 18 h; cells stimulated with TGF-beta, 500 pg/mL; Potency, µM (series often up to 46.1 µM), inactives show at the highest dose activity, negative = cytotoxicity, actives largely listed as inhibitors; actives 27% (n = 1,600); AID 720535; further: on the % scale 0 is the no-effect control and ±100 the full control effect; nearly all actives have a fitted effect of over 70% in size
TGFb CCL64 inh = blocks TGF-b signaling in CCL64 reporter cells. shares compounds with TGFb SMAD3 inh. CCL64 CAGA-GFP reporter, TGF-b stimulated, GFP fluorescence, 18 h. Potency, µM (titrated, usually from 46.1 µM), without a hit: at the highest dose activity, negative = inhibition, most hits filed as inhibitors. actives 41% (n = 1,600). AID 720536; further: nearly all actives have a fitted effect of over 65% in size
COP TGFb inh = validation of TGF-b inhibitors in HepG2 COP promoter reporter; shares compounds with TGFb SMAD3 inh; HepG2 COP-GFP TGF-b reporter, GFP fluorescence, 18 h; cells stimulated by added recombinant TGF-beta; Potency, µM (top dose mostly 46.1 µM), without a hit: at the top dose activity, negative = inhibition, actives largely listed as inhibitors; actives 3% (n = 1,600); AID 720537; further: nearly all actives have a fitted effect of over 70% in size
An asterisk follows results filed as active; i = inactive; ? = inconclusive; / = no result given. The call rests on the fitted dose curve; in most records, active means well fitted curve in the direction sought with a large enough effect; inconclusive means small, poorly fitted or top-dose-only effect, or another doubt; inactive means no such curve, though single readings can be large; an effect the other way counts as inactive or inconclusive. Potency means the concentration at half of the fitted maximal effect.

SMILES | TGFb SMAD3 inh | HT1080 IDH1KD tx | KB-V1 MDR tox | KB-3-1 tox | HT1080-NT tox | HepG2 tox-1 | TGFb CAGA inh | HepG2 tox-2 | TGFb CCL64 inh | COP TGFb inh
CCc1noc(C)c1C(=O)Nc1nc(-c2ccc(Cl)cc2Cl)cs1 | 11µM* | 0% | ? | ? | 2% | -5% | 15µM* | 15µM* | ? | 46%
NNC(=O)c1[nH]c2ccc(Cl)cc2c1-c1ccccc1 | ? | ? | ? | ? | ? | -19% | / | / | / | /
CCn1c(=N)n(CC(=O)OC)c2ccccc21 | -29% | 15% | i | i | 9% | 6% | / | / | / | /
CCOc1ccc(C2=Nc3ccc(Br)cc3C(c3ccc(N4CCOCC4)cc3)=NN2)cc1 | -4% | 8% | i | i | 18% | -4% | / | / | / | /
Cc1ccc(-c2nc(Nc3ccc(O)cc3)c3ccccc3n2)cc1 | ? | 21µM* | ? | ? | 21µM* | -119% | ? | ? | 15µM* | 100%
Cc1ccc(S(=O)(=O)NC(=O)C2(C)CCN2C(=O)C2CC2)cc1 (stereo not drawn) | -1% | 15% | i | i | 20% | 13% | / | / | / | /
CC(=O)N1c2ccc(S(=O)(=O)NCC3CCC(C(=O)Nc4cc(C)ccc4C)CC3)cc2CC1C (stereo not drawn) | -30% | / | / | / | / | -35% | / | / | / | /
C=C(C(=O)c1ccccc1)C(CC(=O)c1ccccc1)c1ccccc1 (stereo not drawn) | 13µM* | 12µM* | ? | ? | ? | 4% | 9.2µM* | 10µM* | 9.2µM* | -17%
CC(=O)N1CCN(C(=O)c2[nH]c(C(F)(F)F)nc2-c2ccccc2)CC1 | ? | 20% | i | i | 6% | -4% | / | / | / | /
COC(=O)c1ccc(C)c(NS(=O)(=O)c2ccc(OC)cc2)c1 | ? | ? | 1µM* | 0.73µM* | ? | -3% | ? | -1% | ? | -7%
Cc1cccc(CN2CCN(CC(=O)Nc3c(C)cccc3C)S2(=O)=O)c1 | -56% | / | i | i | / | -17% | / | / | / | /
O=S(=O)(/C(=C\c1ccc(C(F)(F)F)cc1)c1nc2ccccc2[nH]1)c1ccccc1 | 4.5µM* | 1.5µM* | ? | 2.6µM* | 1.8µM* | 18µM* | 2.9µM* | 2.6µM* | 3.3µM* | ?
c1ccc(CNc2nc(NCCc3ccncc3)c3sccc3n2)cc1 | 2.2µM* | ? | ? | i | ? | -43% | 1.5µM* | 7.3µM* | 4.6µM* | 34%
